# Experimental data reported in the supplement of paper PMC10338343.
# ± gives the standard deviation.
# Tested on: EfPiwi piRISC loaded with L1MC piRNA (26 nt)
# Experiment: pre-steady-state target cleavage rate (min^-1); auxiliary factor: 500 nM Ephydatia muelleri Gtsf1; guide: L1MC piRNA 5'p-UAACUAAAUACUAUGCAAGCUGUAGG; MIWI and MILI are mouse PIWI proteins and EfPiwi is from a freshwater sponge; tags in brackets are library labels; higher = faster piRNA-guided slicing of the target
# Procedure: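 Cleave-'n-Seq: a library of target RNAs (target site in constant flanks) at […] was incubated with 1 nM active freshwater sponge Ephydatia fluviatilis Piwi piRISC (synthetic 5'-monophosphorylated piRNA guide) with or without 500 nM EmGtsf1 at 33 °C for 1 min to 16 h. Uncleaved targets were sequenced and the pooled three trials fitted to a burst-and-steady-state model to give the pre-steady-state cleavage rate (min^-1). Sequence is the target site only. Fits with R² ≤ 0 are excluded.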
row,Sequence,pre-steady-state target cleavage rate
1,UCCUGCUACAGCUAGCAUAGUAUAUAGUUA,0.00485 ± 0.0017
2,UCCUGGAUGUCGAACGUAAGUAUUUAGUGA,< 0.0001
3,UCCUGGAUGAGCUCGCAUAGUAUUUAGUUA,0.0143 ± 0.0042
4,UCCUCCAUGAGCUUGCAUAGUAUUUAGUAA,0.00588 ± 0.0024
5,UCCUCCUACAGCUAGCAUAGUAUUAAGUUA,0.00633 ± 0.0029
6,UCCUGGAUGUGCUGUGCAUAGUAUUUAGUUA,0.00568 ± 0.0024
7,UCCUGGAUGAGCUUGCAUAGUGUUUAGUUA,0.00987 ± 0.0028
8,UCCUGCUACAGCUUGCAUUGUAUUUACUUA,0.00271 ± 0.0027
9,UCCUGGAUGUGCUUGCAAAGUAUUUAGUUA,0.00905 ± 0.0036
10,UCCUGCUACAGGUUGGAUAGUAUUUAGUUA,0.00793 ± 0.0027
11,UCCUGGAUGUCCUUGCAUAGUAUUUUAGUUA,0.00287 ± 0.0028
12,UCCUGGAAUAGCUUGCAUAGUAUUUAGUUA,0.0137 ± 0.0037
13,UCCUCCAACAGCUUGCAUAGUAUUAAGUUA,0.00502 ± 0.002
14,UCCUGGAUCAGCAUGCAUUGUAUUUAGUUA,0.00421 ± 0.0021
15,UCCUCCUACAGCUUGCAUAGUAAUUAGUAA,0.0063 ± 0.0029
16,UCCUCCUUCAGCUUGCAUAGUAUUUAGAUA,0.00476 ± 0.0027
17,UCCUGGAUGUCGAUGCAUAGUAUUUAAGUUA,0.00522 ± 0.0045
18,UCCUCCUACAGCUUGGAUAGUAUAUAGUUA,0.00941 ± 0.0032
19,UCCUGCUACAGCUUGCAUACUAAUUAGUUA,0.00252 ± 0.0014
20,UCCUGGAUGAGCUUCCAUAGUAUUUAGUAA,0.00253 ± 0.0019

row,Sequence,pre-steady-state target cleavage rate
1,UCCUGGAUGAGCUUGCCUAGUAUUUAGUUA,0.00623 ± 0.0037
2,UCCUGCUACAGCUUGCAUAGUAUUUUGUAA,0.00356 ± 0.0022
3,UCCUCCUAAAGCUUGCAUAGUAUUUAGUUA,0.00604 ± 0.0023
4,UCCUGGAUGUGCUUACAUAGUAUUUAGUUA,0.0113 ± 0.0041
5,UCCUGGAUGAGCUAGCAUAGUAUUUUGUUA,0.00327 ± 0.003
6,UCCUGGAUGUGCUUGCAUUCAUAAAUCAAA [g13:g20:cont:t1A],< 0.0001
7,UCCUGGUUCAGCUUCCAUAGUAUUUAGUUA,0.00303 ± 0.0021
8,UCCUGCUACAGCUAGCAAAGUAUUUAGUUA,0.0328 ± 0.0098
9,UCCUGGAACAGGAUGCAUAGUAUUUAGAAA,0.00257 ± 0.0016
10,UCCUCCUACAGGUUGCAUUGUAUUUAGUUA,0.0124 ± 0.0028
11,UCCUGGUACAGCUUGCAUAGUAUUUGAGUUA,0.00306 ± 0.0023
12,UCCUGGAACAGCUUCCAAAGUAUUUAGUUA,0.00262 ± 0.0019
13,UCCUCCUACAGCUUGCAUAGUUUUAGUUA,0.00276 ± 0.0023
14,UCCUGCUACAGCUUGCAUAGUACUUAGUUA,0.00608 ± 0.0018
15,UCCUCCUACAGCUUGCAUAGUAUUUCGUUA,0.00416 ± 0.0023
16,UCCUGGAUGUGCUUGCAUAGUAUUUAAUUA,0.113 ± 0.038
17,UCCUGGAUGUCGUAGCAUAGUAUUUAGUUA,0.00385 ± 0.0025
18,UCCUCCUACAGCUUGGAAAGUAUUUAGUUA,0.0615 ± 0.013
19,UCCUGCUACAGCAAGCAUAGUAUUUAGUUA,0.0176 ± 0.0059
20,UCCUGGAUGUCGAUGCAUAGUAUUUAGUAA,0.00329 ± 0.0032
